The source of these data is PubChem BioAssay (Tox21).

Molecules are shown by their SMILES. Inconclusive results are not listed. Entries that show only a call come without a potency. The source made the active and inactive calls. The call rests on the fitted dose curve; in most records, active means well fitted activation curve with a large enough effect in the repeat runs; inconclusive means weak or mixed curves; inactive means flat fitted curve, though single readings scatter.
Potency means the concentration at half of the fitted maximal effect.

The nature of this experiment: A CellTox Green Cytotoxicity Assay to monitor cytotoxicity in HepG2 cells - 8 hour (AID 1224890). Further: nearly all actives have a fitted effect of over 45% in size. The conditions noted are these: CellTox Green fluorescence; series mostly up to 76.8 µM. The text has this: National Center for Advancing Translational Sciences [NCATS]
NIH Chemical Genomics Center [NCGC]
U.S. Environmental Protection Agency [EPA]
National Institutes of Environmental Health Sciences [NIEHS]
National Toxicology Program [NTP]
Cell-based models are critical for drug discovery. Determining the natural cytotoxic effects resulting from test compounds is an essential research activity. A CellTox Green Cytotoxicity Assay to monitor cytotoxicity in real time of continues cell culture during 40 hours of the compound treatment was used to screen Tox21 10K library compounds in HepG2 cells. CellTox Green Cytotoxicity Assay is a nonlytic, homogeneous, biofluorescent method to measure cytotoxicity in cell culture after experimental manipulation. The assay system uses a proprietary asymmetric cyanine dye that is excluded from viable cells but preferentially stains the dead cell's DNA. […] Viable cells produce no appreciable increases in fluorescence. Therefore, the fluorescence signal produced by the binding interaction with dead cell DNA is proportional to cytotoxicity.
The mixture of HepG2 cell suspension and reagents were dispensed at 600cells/6 ul/well in 1536-well tissue culture treated black solid bottom plates using a Multidrop dispenser. After the assay plates were incubated at a 37 C/5% CO2 incubator for 5 hours, 23 nL of compounds dissolved in DMSO, positive and negative controls was transferred to the assay plate by a pintool work station. The plates were incubated at 37 C for 40 hours. The fluorescence intensity were measured at 0h, 8h, 16h, 24h, 32h and 40h time points using ViewLux plate reader during compound treatment.
For the molecule `O=C(CCCCl)c1ccc(F)cc1`, the Potency result was “inactive”. Under `ClC(Cl)C(Cl)(Cl)Cl` stands “inactive”. Take `CC(Cc1ccc(O)cc1)NCC(O)c1cc(O)cc(O)c1` (stereo not given): the Potency result is “inactive”. Under `CCCCON=O` stands “inactive”; under `CSC(C)(C)/C=N/O`, “inactive”; under `Oc1cc(Cl)cc(Cl)c1`, “inactive”. Under `N#Cc1sc2c(=O)c3ccccc3c(=O)c=2sc1C#N` stands 54.9 µM (active); under `CC(Cl)CCl` (stereo not given), “inactive”. Turning to `CCOP(=S)(NC(C)C)Oc1ccccc1C(=O)OC(C)C` (stereo not given), the Potency result is “inactive”.

On to `CN/C(=N\[N+](=O)[O-])NCc1cnc(Cl)s1`, for which the Potency result is “inactive”. Then `Cc1ccc(C)c2ccccc12`, with “inactive”; and `CC(C)C(Nc1ccc(C(F)(F)F)cc1Cl)C(=O)OC(C#N)c1cccc(Oc2ccccc2)c1` (stereo not given), with “inactive”. `O=C(N[C@H]1N=C(c2ccccc2F)c2cccc3c2N(CC3)C1=O)c1cc2ccccc2[nH]1`: the Potency result is “inactive”. Under `CCC(C)Nc1c([N+](=O)[O-])cc(C(C)(C)C)cc1[N+](=O)[O-]` (stereo not given) stands “inactive”; under `O=C(NC(=O)c1ccccc1Cl)Nc1ccc(OC(F)(F)F)cc1`, “inactive”; under `CCCCC(CC)COC(=O)OOC(C)(C)C` (stereo not given), “inactive”. Regarding `CNC(C)(C)Cc1ccccc1`, the Potency entry is “inactive”. Under `Cc1nn(-c2cc(NS(C)(=O)=O)c(Cl)cc2Cl)c(=O)n1C(F)F` stands “inactive”; under `ClC1=C(Cl)[C@]2(Cl)[C@@H]3[C@H]4C[C@H]([C@@H]5O[C@H]45)[C@@H]3[C@@]1(Cl)C2(Cl)Cl`, “inactive”.

Turning to `CC(C)Br`, the Potency result is “inactive”. On to `COc1nc(C)nc(NC(=O)NS(=O)(=O)c2ccccc2Cl)n1`, for which the Potency entry is “inactive”. Then `CC(C)=CC1C(C(=O)OC(C#N)c2cccc(Oc3ccccc3)c2)C1(C)C` (stereo not given), with “inactive”. On to `[O]=[Cr][O][Cr]=[O]`, for which the Potency entry was “inactive”. Under `CCOP(=S)(OCC)SC(CCl)N1C(=O)c2ccccc2C1=O` (stereo not given) stands “inactive”; under `COC(=O)c1ccccc1S(=O)(=O)NC(=O)Nc1nc(C)nc(OC)n1`, “inactive”. Then `C=CCOC(=O)c1ccccc1N`, with “inactive”; and `c1ccc2c(c1)cc1ccc3cccc4ccc2c1c34`, with “inactive”; and `CC(C)C(Br)C(=O)NC(N)=O` (stereo not given), with “inactive”.

Consider `CSSC`, for which the Potency entry is “inactive”. Then `c1ccc(N=NNc2ccccc2)cc1`, with “inactive”. On to `O=C(NC(=O)c1c(F)cccc1F)Nc1ccc(Oc2ccc(C(F)(F)F)cc2Cl)cc1F`, for which the Potency result is “inactive”.

For `[O]=[Cr](=[O])([OH])[O][Cr](=[O])(=[O])[OH]`, the Potency result is “inactive”. Then `CC[N+]1(CC)CCC(OC(=O)C(O)(c2ccccc2)c2ccccc2)C1` (stereo not given), with “inactive”. For the molecule `N#CSCc1ccccc1`, the Potency result is “inactive”. In the case of `O=c1[nH]c(Cl)c(Cl)cc1Cl`, the Potency entry is “inactive”.

With `CO/N=C(\C(=O)OC)c1ccccc1CO/N=C(\C)c1cccc(C(F)(F)F)c1`, the Potency result was “inactive”. As to `COc1ccc2c(c1OC)C(=O)O[C@@H]2[C@H]1c2cc3c(cc2CCN1C)OCO3`, the Potency result was “inactive”.

`CC(Cc1ccc2c(c1)OCO2)NO` (stereo not given): the Potency result is “inactive”.

`N#Cc1c[nH]cc1-c1cccc2c1OC(F)(F)O2`: the Potency result was “inactive”. Regarding `COP(=O)(OC)O/C(=C\Cl)c1cc(Cl)c(Cl)cc1Cl`, the Potency result is “inactive”.
